# Out of some 310,000 compounds screened, about 14,000 (4.5%) showed an effect of 50% or more. Effects have a minus sign here. This is one part of a sample in which strong results are shown more often than they occur.
# Molecular target: human ether-à-go-go-related gene (hERG) potassium channel (human, UniProt Q12809)
# Assay: primary screen, population patch clamp on CHO cells stably expressing hERG; higher = less effect of the substance
# 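Also: peak tail current of the secondary pulse compared with the same well before compound.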
# Chain of human ether-à-go-go-related gene (hERG) potassium channel (Q12809 whole entry, looked up): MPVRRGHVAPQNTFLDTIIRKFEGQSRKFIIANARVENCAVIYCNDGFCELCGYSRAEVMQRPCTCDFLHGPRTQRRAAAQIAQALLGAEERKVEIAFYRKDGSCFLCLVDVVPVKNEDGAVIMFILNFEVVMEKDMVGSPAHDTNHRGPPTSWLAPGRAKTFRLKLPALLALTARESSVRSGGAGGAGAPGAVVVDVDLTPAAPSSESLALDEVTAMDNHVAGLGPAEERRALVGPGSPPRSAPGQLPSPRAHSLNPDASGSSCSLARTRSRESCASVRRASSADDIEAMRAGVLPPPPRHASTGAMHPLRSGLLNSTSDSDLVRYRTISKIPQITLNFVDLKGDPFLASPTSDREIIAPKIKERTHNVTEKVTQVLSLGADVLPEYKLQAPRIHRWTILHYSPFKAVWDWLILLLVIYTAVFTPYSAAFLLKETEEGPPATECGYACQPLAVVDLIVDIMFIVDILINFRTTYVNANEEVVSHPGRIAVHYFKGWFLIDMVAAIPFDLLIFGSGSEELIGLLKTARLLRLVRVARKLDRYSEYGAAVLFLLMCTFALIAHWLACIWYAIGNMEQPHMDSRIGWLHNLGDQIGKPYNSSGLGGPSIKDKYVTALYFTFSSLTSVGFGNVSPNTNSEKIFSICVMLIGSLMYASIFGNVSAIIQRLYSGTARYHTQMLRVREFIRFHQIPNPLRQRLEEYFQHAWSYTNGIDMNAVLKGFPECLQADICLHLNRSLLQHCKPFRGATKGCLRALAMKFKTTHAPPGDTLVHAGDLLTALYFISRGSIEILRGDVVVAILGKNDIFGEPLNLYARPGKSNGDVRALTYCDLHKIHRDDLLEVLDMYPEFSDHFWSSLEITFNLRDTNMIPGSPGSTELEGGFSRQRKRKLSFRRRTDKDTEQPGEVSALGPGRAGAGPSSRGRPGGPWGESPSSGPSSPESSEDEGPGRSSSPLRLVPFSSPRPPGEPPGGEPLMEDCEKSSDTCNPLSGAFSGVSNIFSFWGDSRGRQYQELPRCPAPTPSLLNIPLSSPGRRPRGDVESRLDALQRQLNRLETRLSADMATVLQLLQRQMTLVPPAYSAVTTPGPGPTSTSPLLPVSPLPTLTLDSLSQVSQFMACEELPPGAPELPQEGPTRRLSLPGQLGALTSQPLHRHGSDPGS
row,Compound,"hERG current change (%, negative = inhibition) at 10uM [%]"
1,CCOC(=O)C1CCN(S(=O)(=O)c2c(C)[nH]c(=O)[nH]c2=O)CC1,-0.439
2,CC(=O)CSc1ncnc2c1cnn2-c1ccccc1,12.6
3,CC(C)NC(=S)N/N=C1\CCCCc2ccccc21,-21.1
4,CCOC(=O)C1CCN(CCCSc2ccc(C)cc2)CC1.Cl,-71
5,COc1ccc(/C=N/N2C(=O)CN(C(=O)c3ccccc3)C2c2ccc(OC)cc2)cc1 (stereo not shown),-4.19
6,CCn1c(SCc2ccc(C)cc2)nnc1C1CCN(S(=O)(=O)c2ccc(OC)cc2)CC1,-64.5
7,Cc1nc(Nc2cccc(C(C)O)c2)c2nnn(Cc3ccc(F)cc3)c2n1 (stereo not shown),5.08
8,CCOCCOC(=O)C1=C(C)NC(=O)NC1c1cc2c(cc1Br)OCO2 (stereo not shown),-30.5
9,CCC(C)(C)c1ccc(OCCCC[n+]2ccc(C)cc2)c(C(C)(C)CC)c1.[Br-],-75.7
10,CC1CN(C(=O)CSc2nc(-c3ccccc3)cs2)CC(C)O1 (stereo not shown),3.57
11,CCN(CC)S(=O)(=O)c1cc(C(=O)Nc2cccnc2)ccc1Cl,-67.9
12,O=C(COC(=O)c1ccc(F)cc1F)Nc1ncccn1,-3.24
13,O=C(COC(=O)c1cnccn1)c1cccc([N+](=O)[O-])c1,14.4
14,Nc1nc(SCc2nc3sc4c(c3c(=O)[nH]2)CCCC4)n[nH]1,8.47
15,COC(=O)C1=C(c2ccc3ccccc3c2)C[C@@H]2CC[C@H]1N2C(=O)N1CCCCC1,2.21
16,C/C(=N\OCc1ccc(C#N)cc1)c1ccccc1,12.1
17,Cc1c(C(=O)Nc2ccncc2)sc2nc(-c3ccc(F)cc3)cn12,-8.24
18,CC(C)CN1CCC(=O)N([C@H](CO)c2ccccc2)CC1,9.33
19,O=C1c2ccc(Oc3ccc4c(c3)C(=O)N(CCCO)C4=O)cc2C(=O)N1CCCO,-1.78
20,Cc1ccc(-n2c(-c3ccc(Cl)cc3)c[n+]3c2CCC3)cc1.[Br-],-62.4
21,Cc1cccc(NC(=O)[C@H](Cc2ccccc2)NC(=O)[C@@H]2Cc3ccccc3CN2)c1,-0.0161
22,O=C(c1ccc(Br)cc1)N1CCC(C(=O)N2CCN(c3ccccc3)CC2)CC1,-68.5

row,Compound,"hERG current change (%, negative = inhibition) at 10uM [%]"
1,Cc1ccc(NC(=O)C2CCN(S(=O)(=O)c3ccc4c(c3)NC(=O)C(C)S4)CC2)c(C)c1 (stereo not shown),-3.06
2,COC(=O)c1c(NC(=O)C(C)C)sc2c1C(C(=O)OC)CC2 (stereo not shown),11.8
3,COC(=O)c1cc(C#N)c(OC(C)C)nc1C,-6.52
4,Cc1ccc2c(c1)NC(=O)C(CC(=O)NCCCN1CCCCC1C)O2 (stereo not shown),-4.68
5,CCc1ccc(NC(=S)NCc2ccccc2)cc1,3.91
6,O=C(CN(Cc1ccco1)C(=O)c1ccc(F)cc1F)Nc1ccccc1C(F)(F)F,-21.5
7,COc1cc(-c2csc(N3CCOCC3)n2)cc(OC)c1OC,13.3
8,COc1ccc(/C=C(\NC(=O)c2ccccc2)C(=O)N2CCN(C)CC2)cc1OC,20
9,CC(=O)Nc1ccc([N+](=O)[O-])cn1,24.4
10,CCNC(=O)C12CCC(C)(c3nc4cc(C)c(C)cc4nc31)C2(C)C (stereo not shown),33.5
11,COc1ccc(S(=O)(=O)N(CCC#N)Cc2ccco2)cc1OC,17.8
12,Cc1ccc2sc(N(CCCN(C)C)C(=O)c3ccc(Br)s3)nc2c1C.Cl,-71.7
13,Cc1ccc(S(=O)(=O)c2nc(C)c3c(n2)CCC3)cc1,3.61
14,CC(C)CCN(CC(=O)NC1CCCC1)C(=O)C(=O)Nc1ccc2c(c1)OCCO2,11
15,C=CCN(CC=C)C(=O)c1ccc(OC2CCN(Cc3ccccn3)CC2)cc1,-9.67
16,O=C(NCc1ccccn1)c1ccccc1OCc1ccc(Cl)cc1Cl,-1.04
17,Br.COc1ccccc1N1Cc2ccccc2C1,-13.2
18,O=C(C1CCCN(S(=O)(=O)c2ccc(Br)s2)C1)N1CCCCCC1 (stereo not shown),-11.8
19,CCN(CC)S(=O)(=O)c1ccc(Cl)c(C(=O)Oc2cccnc2)c1,-36.8
20,CCOC(=O)N1CCC(NC(=O)CCC(=O)c2ccccc2)CC1,10.8
21,Cc1cc(C)nc(SCc2nnc(SCC#N)n2-c2cccc(Cl)c2)n1,-17.6
22,CCOCCCN(C)C1CCN(C(=O)c2oc3ccccc3c2NC(=O)c2ccc([N+](=O)[O-])cc2)CC1,-75.9

row,Compound,"hERG current change (%, negative = inhibition) at 10uM [%]"
1,O=C(NNS(=O)(=O)c1cccc(Cl)c1)c1cc(-c2ccc(F)cc2)nc2ccccc12,11.6
2,O=C(CCn1cccc1)Nc1cccc(F)c1,0.101
3,CCC(C)(C)NC(=O)CN(C(=O)CNS(=O)(=O)c1ccccc1)c1ccc2c(c1)OCCO2,6.92
4,O=C(NCc1ccc2c(c1)OCO2)Nc1ccc([N+](=O)[O-])cc1,21.1
5,O=C(Cc1ccccc1[N+](=O)[O-])Nc1ccccc1C(=O)N1CCCC1,23.2
6,COc1cc2c(cc1OC)C(c1cccs1)N(C(=O)C(C)C)CC2 (stereo not shown),-19.2
7,CCOCCCNCc1ccc(OCc2ccccc2Cl)cc1,-46.9
8,CCCCOc1ccc(C(=O)CCN2CCCCC2)cc1.Cl,-61.5
9,Cc1ccc2c(C)nc(N/C(N)=N/S(=O)(=O)c3ccc([N+](=O)[O-])cc3)nc2c1,-13.1
10,N#Cc1c(N(CCO)CCO)nc(N)c2c(N)nc3c(c12)CC(=O)N3CC1CCCO1 (stereo not shown),10
11,COc1cc(CCC(=O)N2CCN(c3ccc(N4CCOCC4)nn3)CC2)cc(OC)c1OC,-9.65
12,O=C1CC2(CCN(C(=O)c3c(F)cccc3F)CC2)Oc2ccccc21,-34.2
13,CCOc1cc(CNCCCN2CCOCC2)cc(Br)c1OCC(=O)Nc1cccc(C(F)(F)F)c1.Cl,-70.3
14,Cc1ccc(NC(=O)C(C)N2CCOCC2)c(C(=O)c2ccccc2)c1 (stereo not shown),-26.9
15,O=C(NCCCN1CCCC1=O)c1cccc(Oc2ccccc2)c1,10.5
16,CCOC(=O)C1CCCN(C2CCN(Cc3nc(-c4ccccc4)no3)CC2)C1 (stereo not shown),-56.5
17,CCCC(=O)Nc1ccc(C(=O)NNC(=O)c2cccs2)cc1,12.2
18,CCc1nn(CCCC(=O)N2CCc3ccccc3C2)c(=O)c2cc3occc3n12,-29
19,CN(Cc1ccccc1)C(=O)c1[nH]cnc1C(=O)NCc1ccc(CNC(=O)OC(C)(C)C)cc1,-6.68
20,Oc1cccc(/C=N/Nc2ccc(Cl)nn2)c1O,8.72
21,O=S(=O)(Cc1ccccc1)N1CCn2c(nc3ccccc32)C1,9.91
22,COc1ccc(OCc2nc(N)nc(Nc3ccccc3OC)n2)cc1,9.46

row,Compound,"hERG current change (%, negative = inhibition) at 10uM [%]"
1,C=CCOC(=O)C1=C[C@@H](c2csc3ccccc23)[C@H](CCCO)[C@@H](OCC)O1,-27.7
2,COc1ccc(C(=O)C2CCCN(Cc3ccc(C)s3)C2)cc1OC (stereo not shown),-71.6
3,CCNC(=O)c1cc2c(=O)n3cccc(C)c3nc2n(CCc2ccccc2)c1=N,-80.3
4,O=C(NCc1ccco1)C(=O)c1cn(CC(=O)N2CCCCC2)c2ccccc12,19.3
5,Cc1cc(OC(=O)CCCNC(=O)OC(C)(C)C)c2c3c(c(=O)oc2c1)CCC3,-9.18
6,CC1CCCCC1NC(=O)c1cn(C)c2ccc(S(=O)(=O)N3CCCC3)cc2c1=O (stereo not shown),-0.37
7,CC(C)(C)CN1CCN(Cc2cc3ccccc3[nH]2)CC1CCO (stereo not shown),-8.03
8,O=S(=O)(NCCC(c1ccc(F)cc1)c1ccco1)c1ccccc1 (stereo not shown),-7.77
9,Cc1cc(C)cc(NC(=S)NCC2CCN(C(C)c3ccccc3)C2)c1 (stereo not shown),-63.3
10,S=C(Nc1ccc(Cl)cc1)N(CCCN1CCOCC1)Cc1ccco1,-26
11,N#Cc1cc(-c2ccccc2)nc(N2CCNCC2)n1,-11.3
12,Cc1ccc2cc(C)c3nnc(SCC(=O)NCc4ccco4)n3c2c1,-25.5
13,CCOc1ccccc1/C=N/Nc1cc(C)nc2ccc(C)cc12,8.9
14,CCOC(=O)Cn1c(COc2ccccc2OC)[n+](C)c2ccccc21,7.4
15,CC1CCc2c(sc(NC(=O)c3ccccc3C(=O)O)c2C#N)C1 (stereo not shown),-0.906
16,CCN1CCN(C(=O)C(NS(=O)(=O)c2ccc3nc(C)sc3c2)C(C)C)CC1 (stereo not shown),0.194
17,CCC(=NCCc1c(C)[nH]c2ccccc12)C1=C(O)CC(c2ccccc2)CC1=O (stereo not shown),6.02
18,O=C(CCCn1ncn2c(cc3occc32)c1=O)NCc1cccc(Cl)c1,-61.3
19,CCn1cnc2cc(NCc3ccc(C)cc3)ccc21,-40.4
20,NS(=O)(=O)c1ccc(CCNC(=O)/C=C/c2ccc([N+](=O)[O-])cc2)cc1,-69.8
21,C/C(=N\NC(=O)c1ccco1)c1ccc(NC(=O)c2cccs2)cc1,5.09
22,Cc1ccc(C(C(=O)NCc2ccc(F)cc2)N(C(=O)c2csnn2)C2CC2)o1 (stereo not shown),-56.7

# From publication PMC4336329 (PLoS ONE, 2015)
